{"source": "the supplement of paper PMC13380429", "note": "Values without a mark were called inactive.", "data": [{"test_system": "Vero E6 infected with SARS-CoV-2", "experiment": "inhibition of SARS-CoV-2 cytopathic effect; higher = more antiviral protection, active = above 15", "details": "1 nM; 48 h", "units": {"inhibition of SARS-CoV-2 cytopathic effect": "%"}, "values": [{"smiles": "CC(O)Cn1cnc2c1c(=O)n(C)c(=O)n2C", "note": "(centres undefined) [Proxyphylline]", "inhibition of SARS-CoV-2 cytopathic effect": -1.14}, {"smiles": "COc1cc(Cc2cnc(N)nc2N)cc(OC)c1OC", "note": "[trimethoprim]", "inhibition of SARS-CoV-2 cytopathic effect": -0.11}, {"smiles": "Cc1cc(C)cc(NC(=O)Cc2ccc(OC(C)(C)C(=O)O)cc2)c1", "note": "[efaproxiral]", "inhibition of SARS-CoV-2 cytopathic effect": -0.22}, {"smiles": "COc1ccc(OC)c(C(O)C(C)N)c1", "note": "(centres undefined) [methoxamine]", "inhibition of SARS-CoV-2 cytopathic effect": 0.07}, {"smiles": "O=c1cc(-c2cccc3c2Sc2ccccc2S3)oc(N2CCOCC2)c1", "inhibition of SARS-CoV-2 cytopathic effect": 2.07}, {"smiles": "NCC[C@H](O)C(=O)N[C@@H]1C[C@H](N)[C@@H](O[C@H]2O[C@H](CN)[C@@H](O)[C@H](O)[C@H]2O)[C@H](O)[C@H]1O[C@H]1O[C@H](CO)[C@@H](O)[C@H](N)[C@H]1O", "note": "[amikacin]", "inhibition of SARS-CoV-2 cytopathic effect": -1.45}]}, {"test_system": "Vero E6 infected with SARS-CoV-2", "experiment": "inhibition of SARS-CoV-2 cytopathic effect; higher = more antiviral protection, active = above 15", "details": "8.33 nM; 48 h", "units": {"inhibition of SARS-CoV-2 cytopathic effect": "%"}, "values": [{"smiles": "S=C(NCc1ccc2c(c1)OCO2)N1CCN(c2ncnc3c2oc2ccccc23)CC1", "note": "[amuvatinib]", "inhibition of SARS-CoV-2 cytopathic effect": -0.46}, {"smiles": "CC[N+](CC)(CC)CCC(O)(c1ccccc1)C1CCCCC1", "note": "(centres undefined) [tridihexethyl]", "inhibition of SARS-CoV-2 cytopathic effect": -1.31}, {"smiles": "CC(C)C(N)C(=O)O", "note": "(stereo in doubt) [L-valine]", "inhibition of SARS-CoV-2 cytopathic effect": -0.34}, {"smiles": "CCO[C@@H]1OC(=O)C[C@@H]1NC(=O)[C@@H]1CCCN1C(=O)[C@@H](NC(=O)c1ccc(N)c(Cl)c1)C(C)(C)C", "inhibition of SARS-CoV-2 cytopathic effect": -1.09}, {"smiles": "CCN(CC)CCOC(=O)C1(c2ccccc2)CCCC1", "note": "[caramiphen]", "inhibition of SARS-CoV-2 cytopathic effect": -4.75}, {"smiles": "CCCN(CCC)C1Cc2cc(OC)c(OC)cc2C1", "inhibition of SARS-CoV-2 cytopathic effect": -0.86}, {"smiles": "CNc1nc(NCc2ccc(NS(C)(=O)=O)cc2Cl)cc(-c2ccccn2)n1", "inhibition of SARS-CoV-2 cytopathic effect": -3}, {"smiles": "COc1ccc(CNC(=O)c2sc3nc(C)cc(C)c3c2N)cc1", "inhibition of SARS-CoV-2 cytopathic effect": 2.93}, {"smiles": "COCCOc1cnc2ccn([C@H](C)c3nnc4c(F)cc(-c5cnn(C)c5)cn34)c(=O)c2c1", "inhibition of SARS-CoV-2 cytopathic effect": -1.31}, {"smiles": "O=C(CN1C2=NCCN2c2ccccc21)c1ccc(-c2ccccc2)cc1", "inhibition of SARS-CoV-2 cytopathic effect": 3.75}, {"smiles": "C[C@@H](O)[C@H]1C(=O)N2C(C(=O)O)=C(SCCNC=N)C[C@H]12", "note": "[imipenem]", "inhibition of SARS-CoV-2 cytopathic effect": 10}, {"smiles": "O=c1[nH]c2ccccc2n1C1CCN(CCOc2ccccc2)CC1", "note": "[oxiperomide]", "inhibition of SARS-CoV-2 cytopathic effect": -1.1}, {"smiles": "Cc1cccc(NC(=O)CN2CCC(c3ccccn3)CC2)c1", "inhibition of SARS-CoV-2 cytopathic effect": 1.06}, {"smiles": "O=C(O)C(=O)O.[NH-][C@@H]1CCCC[C@H]1[NH-].[Pt+2]", "note": "[oxaliplatin]", "inhibition of SARS-CoV-2 cytopathic effect": 1.96}, {"smiles": "O=C1C=CC[C@@H]2[C@H]3CCCN4CCC[C@@H](CN12)[C@@H]34", "note": "[sophocarpine]", "inhibition of SARS-CoV-2 cytopathic effect": -10.7}, {"smiles": "COC(=O)[C@H]1[C@H]2C[C@@H]3c4[nH]c5cc(OC)ccc5c4CCN3C[C@H]2C[C@@H](OC(=O)c2cc(OC)c(OC)c(OC)c2)[C@@H]1OC", "note": "[reserpine]", "inhibition of SARS-CoV-2 cytopathic effect": 3.05}, {"smiles": "CC(C)[C@H]1c2ccc(F)cc2CC[C@@]1(CCN(C)CCCc1nc2ccccc2[nH]1)OC(=O)C1CC1", "inhibition of SARS-CoV-2 cytopathic effect": 2.76}, {"smiles": "CC(C)(C)NC(=O)[C@@H]1CN(Cc2cccnc2)CCN1C[C@@H](O)C[C@@H](Cc1ccccc1)C(=O)N[C@H]1c2ccccc2C[C@H]1O", "note": "[indinavir]", "inhibition of SARS-CoV-2 cytopathic effect": -5.87}, {"smiles": "C[C@H](CCC(=O)NCCS(=O)(=O)O)[C@H]1CC[C@H]2[C@@H]3[C@@H](O)C[C@@H]4C[C@H](O)CC[C@]4(C)[C@H]3CC[C@]12C", "note": "[ursodeoxycholyltaurine]", "inhibition of SARS-CoV-2 cytopathic effect": 3.52}, {"smiles": "Cc1[nH]c(=O)c(C#N)cc1-c1ccc2nccn2c1", "note": "[olprinone]", "inhibition of SARS-CoV-2 cytopathic effect": 1.36}, {"smiles": "CCCCN(CCCC)CCCOC(=O)c1ccc(N)cc1", "note": "[butacaine]", "inhibition of SARS-CoV-2 cytopathic effect": 5.07}, {"smiles": "CSc1ccccc1OCC(O)CNC(C)C", "note": "(centres undefined) [tiprenolol]", "inhibition of SARS-CoV-2 cytopathic effect": 2.58}, {"smiles": "C/C(O)=C(\\C#N)C(=O)Nc1ccc(C(F)(F)F)cc1", "note": "[teriflunomide]", "inhibition of SARS-CoV-2 cytopathic effect": 1.99}, {"smiles": "O=C1c2ccccc2C(=O)C1c1ccc(Cl)cc1", "note": "[chlorindione]", "inhibition of SARS-CoV-2 cytopathic effect": -6.24}, {"smiles": "O=C(O)Cc1ccc(OCCNC[C@H](O)c2ccccc2)cc1", "inhibition of SARS-CoV-2 cytopathic effect": 3.11}, {"smiles": "c1ccc(CCCN2CCN(CCOC(c3ccccc3)c3ccccc3)CC2)cc1", "inhibition of SARS-CoV-2 cytopathic effect": 0.97}, {"smiles": "O=C(Nc1ccc(Cl)cc1)Nc1ccc(Cl)c(Cl)c1", "note": "[triclocarban]", "inhibition of SARS-CoV-2 cytopathic effect": -0.87}, {"smiles": "COc1ccc(Cl)c(Nc2ncnc3cc(OCC4CCN(C)CC4)c(OC)cc23)c1", "inhibition of SARS-CoV-2 cytopathic effect": -0.25}]}]}
